Consider 15 compounds from PubChem BioAssay (NCI).

This is part of a sample that, as a whole, favours compounds with a hit. Of some 83,000 tested, about 20% had one in any assay.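 For each line, cells grew in 96-well plates with the test compound present at a single concentration for 48 hours.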 Values without a mark were called inactive. Activity calls are given as the source filed them. Rule for the calls: active = growth percent below 10; inactive = the rest.

This test has as its system HL-60(TB) leukemia. In words: NCI-60 one-dose screen, 48 h (100 = growth as untreated, 0 = no growth, -100 = all killed). Particulars: 10 µM unless noted.
Regarding `Cc1c(CN)cc(-c2ccc(Cl)cc2)n1-c1ccccc1`, the growth was 86.9%.

For `N#CC1=C(N2CCOCC2)NC2c3ccccc3Sc3ccccc3N2C1=N` (stereo not given), the growth was 89.8%.

On to `COc1ccc(C2NC(=O)c3cc4c(cc3N2)OCO4)cc1` (stereo not given), for which the growth was -42% (active).

Turning to `Nc1nc(=O)n([C@H]2CC=C(CO)O2)cc1F`, the growth was 88%.

In the case of `C#Cc1nc(Nc2cc(C)[nH]n2)c2ccccc2n1`, the growth is -38.8% (active).

For the compound `CC(CCCC(=O)O)c1ccoc1` (stereo not given), the growth is 97.6%.

For `C[n+]1c(/C=C/c2c(O)ccc3ccccc23)ccc2ccccc21`, the growth is 17.9%.

Regarding `CCCOc1nc(SCCC)nc2c1cnn2-c1ccccc1`, the growth was 136%.

As for `CCCCCCCCC(C)C(=O)N1CCCC1C(=O)N1C(CC(=O)CC)CC(C)CC1C(=O)NC(C)C(=O)NC(C)(C)C(=O)NC(C)(C)C(=O)NC(C(=O)NC(C)C(=O)NC(C)(C)C(=O)NC(C)(C)C(=O)NC(C)CN(C)CCO)C(C)CC` (stereo not given), the growth is -51.8% (active).

With `Nc1nc(Cl)c2c(C(F)(F)F)cn(CC3CCNCC3)c2n1`, the growth was 25.5%.

Consider `O=c1c(/C=C/c2ccco2)nnc2sc(Nc3ccc(Cl)cc3)nn12`, for which the growth was 101%.

On to `CCN(CC)c1ccc(CNc2cc(C)nc3ccccc23)cc1`, for which the growth was 81.1%.

For `CCOC(=O)/C=C\C(=O)NC(N)=O`, the growth was 74.9%.

For the compound `Cc1ccc2nc(NC(=O)CSc3nc(Nc4ccc([N+](=O)[O-])cc4)c(C#N)c(-c4ccccc4)n3)sc2c1`, the growth is 95.2%.

In the case of `Cc1cc(NCc2cc(Nc3ccnc4cc(Cl)ccc34)ccc2F)nc(Cl)n1`, the growth was 22.9%.
